# Results as given in PubChem BioAssay (NCATS).
# Inconclusive results are not listed. Entries that show only a call come without a potency. The source made the active and inactive calls. Calls come from the whole dose curve; as a rule, active = well fitted cell-killing curve with a large enough effect; inconclusive = small, poorly fitted or top-dose-only effect; inactive = flat fitted curve, though single readings scatter.
# Experiment: Cell Viability - LYMP2-026 (AID 989);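 note: cells exposed to compound for 24 h at 37 °C; nearly all actives have a fitted effect of over 50% in size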
# Details: LYMP2-026 lymphoblastoid cell viability, qHTS; series mostly up to 92.2 µM
# Excerpt: NIH Chemical Genomics Center [NCGC]
# NIH Molecular Libraries Screening Centers Network [MLSCN]
# National Institutes of Environmental Health Sciences [NIEHS]
# National Toxicology Program [NTP]
# We have developed a 1536-well cell-based assay for quantitative high throughput screening (qHTS) against a number of cell lines to determine in vitro cytotoxicity of small molecules. This particular assay uses a human lymphoblastoid cell line (LYMP2-026) purchased from Coriell Institute for Medical Research.
# NCGC Assay Protocol Summary:
# The CellTiter-Glo luminescent cell viability assay (Promega) is a homogeneous method to measure the number of viable cells in culture. The end point readout of this assay is based on quantitation of intracellular ATP, an indicator of metabolic activity, using the luciferase reaction. Luciferase catalyzes the oxidation of beetle Luciferin to oxyluciferin and light in the presence of ATP. The luminescent signal is proportional to amount of ATP present.
# Using the CellTiter-Glo luminescent cell viability assay, the amount of cellular ATP was measured in the lymphoblastoid cell line with complete culture medium following compound treatment for 24 hours. The assay was performed in opaque white Kalypsys 1536-well plates. In the screen, tetraoctylammonium bromide was used as positive control. Library compounds were measured for their ability to cause acute toxicity in the cell line, as reflected by a decrease in intracellular ATP levels, in a concentration-dependent manner. […] AC50 values were determined from concentration-response data modeled with the standard Hill equation.
# qHTS protocol for CellTiter Glo lymphoblastoid cellular assay
# [Step] [Parameter] [Value] [Description]
# 1. Reagent; 5 uL; 2500 lymphoblastoid cells/well
# 2. Time; 5 hr; 37 C incubation
# 4. Controls; 23 nL; Tetraoctylammonium bromide 6.4pM to 92 uM
# 5. Time; 24 hr; 37 C incubation
# 6. Reagent; 5 uL; CellTiter Glo reagent
# 7. Time; 30 min; Room Temperature
# 8. Detection; Luminescence; Viewlux plate reader
# Keywords: cell viability, cytotoxicity, lymphoblastoid cell line, luminescence, NTPHTS, NTPHTS_NCGC, NIEHS, DSSTox, MLSMR, MLSCN, NIH Roadmap, qHTS, NCGC
# Potency is the fitted concentration of half-maximal effect.
row,SMILES,Potency
1,CCCCCCN,inactive
2,CN(C)c1ccc(Cc2ccc(N(C)C)cc2)cc1,inactive
3,OC1CCCCC1,inactive
4,Cc1c2ccccc2c(C)c2c1ccc1ccccc12,inactive
5,c1ccc(CSCc2ccccc2)cc1,inactive
6,CC(=O)OC(C(=O)c1ccccc1)c1ccccc1 (stereo not given),inactive
7,CC/C=C/C/C=C/C/C=C/CCCCCCCC(=O)OCC,50.1 µM (active)
8,O=[N+]([O-])c1cc(Cl)c(Cl)c(Cl)c1Cl,inactive
9,CCCCC(CC)COC(=O)COc1ccc(Cl)cc1Cl (stereo not given),inactive
10,O=C(O)c1ccc([N+](=O)[O-])cc1,inactive
11,Cc1ccc(S(N)(=O)=O)cc1,inactive
12,CC(=O)OC1CC(C)OC(C)O1 (stereo not given),inactive
13,c1cc2c3c(c1)ccc1cccc(c13)C2,inactive
14,C=C(C#N)C(=O)OCC,inactive
15,COc1cc(-c2ccc(N=C=O)c(OC)c2)ccc1N=C=O,inactive
16,CC(=O)OCc1ccc2c(c1)OCO2,inactive
17,CC(C)COC(=O)COc1cc(Cl)c(Cl)cc1Cl,inactive
18,NC(=O)c1ccc([N+](=O)[O-])cc1,inactive
19,c1ccc(Nc2cccc3ccccc23)cc1,inactive
20,CCCCC(CC)COCCCN (stereo not given),inactive

row,SMILES,Potency
1,CCC(Cl)CC(Cl)C(Cl)C(Cl)C(Cl)C(C)Cl (stereo not given),inactive
2,CC(CCC(=O)O)(c1ccc(O)cc1)c1ccc(O)cc1,inactive
3,Cc1cc(=O)oc2cc(O)cc(O)c12,inactive
4,Oc1ccc2c(c1)OCO2,inactive
5,O=[N+]([O-])c1cccc(I)c1,inactive
6,COc1ccc([N+](=O)[O-])cc1N,inactive
7,Cc1cc(-c2ccc(N=Nc3cc(S(=O)(=O)O)c4ccccc4c3N)c(C)c2)ccc1N=Nc1cc(S(=O)(=O)O)c2ccccc2c1N,inactive
8,NC(=O)Nc1nc2ccccc2[nH]1,inactive
9,Nc1ccc(N)c(Cl)c1,inactive
10,c1ccc(COCc2ccccc2)cc1,inactive
11,CC(C)S,inactive
12,S=C(NC1CCCCC1)NC1CCCCC1,inactive
13,C/C=C/C=C/C=O,39.8 µM (active)
14,Nc1ccccc1O,inactive
15,Oc1cc(Cl)cc(Cl)c1Cl,inactive
16,O=C1OC(=O)c2ccccc21,inactive
17,Clc1nc2ccccc2nc1Cl,inactive
18,Cc1cccnc1,inactive
19,CC(=O)CC(=O)Nc1ccccc1,inactive
20,CC1=C(/C=C/C(C)=C/C=C/C(C)=C/C=O)C(C)(C)CCC1,50.1 µM (active)
